Rows were chosen to be rich in hits. Some 2.4% of all compounds tested hit in one or more screens of this group.
D2 ag-1: activates the human D2 dopamine receptor | hit rate 0.084% among 360,000 | AID 624465 | activation, % (test concentration not listed) | DiscoveRx PathHunter D2 beta-arrestin, luminescence, 90 min; 100% = 57 uM dopamine signal | P14416; in the data active = activation above about 40%
Target sequence (P14416 whole entry, looked up): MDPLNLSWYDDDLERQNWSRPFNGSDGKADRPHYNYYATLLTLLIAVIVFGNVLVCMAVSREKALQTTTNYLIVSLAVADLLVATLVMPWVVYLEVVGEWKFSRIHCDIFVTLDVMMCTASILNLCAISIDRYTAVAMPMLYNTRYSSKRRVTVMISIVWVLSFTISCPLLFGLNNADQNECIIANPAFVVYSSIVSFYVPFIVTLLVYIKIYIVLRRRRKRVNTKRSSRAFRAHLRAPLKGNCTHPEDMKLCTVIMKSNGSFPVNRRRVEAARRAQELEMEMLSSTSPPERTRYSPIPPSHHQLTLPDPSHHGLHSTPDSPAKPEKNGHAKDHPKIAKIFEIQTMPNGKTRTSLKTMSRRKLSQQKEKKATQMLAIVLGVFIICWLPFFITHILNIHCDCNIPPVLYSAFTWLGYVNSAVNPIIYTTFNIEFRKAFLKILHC
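DiscoveRx PathHunter D2 beta-arrestin cells (2,100/well) attached overnight, then compound-stimulated 90 min at 37 C in HBSS/10 mM HEPES/0.1% Tween-20 buffer; beta-galactosidase complementation read by luminescence after 1 h at ambient temperature. Dopamine 57 uM final (EC100) as control.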
D2 ag-2: D2 dopamine receptor (human) agonism; P14416; HEK293 T-REx D2 cells, calcium flux agonist mode; activation, % at 2 µM; hit rate 0.53% among 340,000; AID 485358;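 active = activation over 3 SD above normal in the single-dose calcium agonist read, cut at about 30% in these data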; note: 0% is about no effect
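Agonism is scored from calcium flux in a force-coupled, inducible HEK293 cell line expressing D2, read kinetically for 180 s after compound addition against dopamine controls.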
D2 antag: antagonists of human D2 dopamine receptor; P14416; HEK293 TREx D2 cells, calcium flux, dopamine EC80; inhibition, % at 10 µM; hit rate 2% among 340,000; AID 485344; in the data active = inhibition above about 30%; inactive = below that, where a call was filed; note: 0% is about no effect
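Compounds are added to dye-loaded, induced HEK293 T-REx cells coupled to calcium release via D2; after a 3 min kinetic read an EC80 dopamine stimulus is given and fluorescence is recorded for 3 more min.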
D2 PAM-1: positive allosteric modulators of human D2 dopamine receptor; P14416; HEK293 T-REx D2, calcium flux, EC20 dopamine potentiation; potentiation, % at 10 µM; hit rate 0.34% among 340,000;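 active = potentiation over 3 SD above the plate norm, cut at about 30% in these data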; note: 0% is about no effect
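Primary screen. Calcium kinetics in induced HEK293 T-REx D2 cells: compound pre-addition 180 s, EC20 dopamine, 180 s more.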
D2 PAM-2: potentiates the human D2 dopamine receptor allosterically; P14416; DiscoveRx D2 beta-arrestin cells, luminescence, 90 min; 100% = 57 uM dopamine signal; potentiation, % (concentration not given with the values); hit rate 0.23% among 360,000; in the data active = potentiation above about 50%
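D2 cells co-treated with compound plus 50 nM dopamine (EC20) for 90 min at 37 deg C to detect potentiation. Beta-arrestin recruitment was read as enzyme-fragment luminescence after 1 h at ambient temperature. Full response was set by 57 uM dopamine.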
The depositor's hits bear a star; u = inconclusive; x = not tested or not shown.

SMILES	D2 ag-1	D2 ag-2	D2 antag	D2 PAM-1	D2 PAM-2
O=C(Nc1ccc(Nc2ccccc2)cc1)c1cccc(F)c1	-3	0	-18	32*	-6
COc1ccc(CCC(=O)OCC(=O)Nc2sccc2C#N)cc1	3	x	x	x	-4
Cc1ccccc1NC(=O)Cn1nnc(-c2ccc(CN3CCC(C)CC3)cc2)n1	0	2	33*	-8	-15
COC(=O)c1cnc(N2CCN(c3ccc(OC)cc3)CC2)c2ccccc12	x	-1	x	9	x
C=CCN1C(=O)C(CC(=O)O)SC1=Nc1ccc(N=Nc2ccccc2)cc1 (stereo not drawn)	-3	0	-8	39*	-12
O=C1C(Cl)=C(NCCc2ccccc2)C(=O)c2ccccc21	2	x	x	x	-16
CCC(C)Sc1nc2c(c(=O)n1C)SC(C)C2 (stereo not drawn)	-1	-1	-4	52*	1
CCNc1nc(OC)nc(Oc2ccc(=O)n(-c3ccccc3)n2)n1	-1	1	-6	38*	-7
CCN(c1ccc(OC)cc1)S(=O)(=O)N1CCCC(C(=O)NCc2ccc(OC(C)C)cc2)C1 (stereo not drawn)	1	x	x	x	-4
COc1ccccc1N1CCN(CC(=O)Nc2cc(F)ccc2C)CC1	-1	0	86*	-23	-32
CCC(C)(C)C1CCC2(CC1)NC(=O)N(CC(=O)N1CCN(C(=O)c3ccco3)CC1)C2=O (stereo not drawn)	-1	0	-3	-8	3
O=C(NCCS(=O)(=O)N1CCN(c2ccccc2F)CC1)c1ccccc1C(F)(F)F	x	-1	x	-7	x
Cc1nn(C)c(C)c1N1C(=O)c2cccc3c(N)ccc(c23)C1=O	-1	115*	26	2	-4
CC1CN(S(=O)(=O)c2cccc(C(=O)NCc3ccco3)c2)CC(C)O1 (stereo not drawn)	-1	0	7	12	-2
COc1ccc(CNc2nc(SCc3ccc(Cl)cc3)nc3ccccc23)cc1	x	x	x	4	x
Cn1c(OCC2CCCO2)nc2cc(-c3ccccc3)sc2c1=O (stereo not drawn)	6	x	x	x	-3
Cc1ccc(S(=O)(=O)Nc2ccc3c(c2)nc(CCN2CCCCC2)n3C)cc1	-4	0	20	-27	-9
COc1cnc(-c2ccccn2)nc1Sc1ccc(F)cc1	-10	0	-3	16	-2
CC1CCCN(CCCCOc2cccc(Br)c2)C1 (stereo not drawn)	0	0	75*	-20	-32
CCCCC1CCC(C(=O)OC(C)C(=O)Nc2ccc(NC(C)=O)cc2)CC1 (stereo not drawn)	0	0	-17	2	3
CC1=CC(c2ccc(Cl)cc2)n2nc(NS(=O)(=O)c3ccc(C)cc3)nc2N1 (stereo not drawn)	0	0	-8	-3	0
COc1ccc(C(=O)N2c3ccc(C)cc3C(C)(c3ccccc3)CC2(C)C)cc1 (stereo not drawn)	x	-1	x	x	x
CCC(C)c1ccc(NC(=S)N2CCN(C(=O)C3CCCO3)CC2)cc1 (stereo not drawn)	0	0	7	-5	2
COc1ccc(CCNC(=O)CCN2C(=O)C3CC=CCC3C2=O)cc1OC (stereo not drawn)	-3	1	64*	2	-6
O=C(CCN1C(=O)CSc2ccccc21)Nc1cccc(C(F)(F)F)c1	-2	0	5	-17	-3
SMILES	D2 ag-1	D2 ag-2	D2 antag	D2 PAM-1	D2 PAM-2
O=C(NNC(=O)c1ccccc1Br)c1ccccc1Cl	1	0	2	2	-4
Cc1cc[n+](CC(=O)N2CCCc3ccccc32)cc1	2	-1	39*	-19	-11
COc1ccccc1OCCNC(=O)C1CCN(C(C)=O)CC1	0	2	5	31*	-6
CC(C)(C)C(=O)NC(=S)NNC(=O)c1ccc(-c2ccccc2)cc1	-14	90*	64*	-28	-34
CCCN(CCC)CCCNC(=O)c1nn(C)c2c1CS(=O)(=O)c1ccccc1-2	x	-2	x	6	x
CCN(CC(=O)NCc1ccc(F)cc1)C(=O)/C=C/c1ccc(OC)cc1	2	1	-9	2	-2
CN(C)CCCN1c2ccccc2Sc2ccc(Cl)cc21	0	1	86*	-28	-30
Cc1cccc(NC(=O)Cn2c(=O)n(CCCS(=O)(=O)C3CCCCC3)c(=O)c3ccccc32)c1	x	x	x	-4	x
N/C(=N\OC(=O)c1ccc(Cl)cc1)c1cccnc1	u	0	8	-10	27
CCCc1cc(=O)[nH]c(SC(C)C(=O)N2c3ccccc3CC2C)n1 (stereo not drawn)	6	0	44*	-29	11
COc1ccc(-c2nc(CS(=O)(=O)CC(=O)NCc3cccc(F)c3)c(C)o2)cc1	-5	0	54*	-6	-4
COc1cc2c(cc1OC)n(CC(=O)c1ccc(C)cc1)c(=O)n1nc(CCn3nc(C)cc3C)nc21	x	1	x	7	x
CC(C)c1ccc(NC2CCCN(C(=O)c3cccnc3)C2)cc1 (stereo not drawn)	-1	1	16	-7	-1
COc1cccc(/C=C2\N=C(C3CCCCC3)OC2=O)c1OC	0	0	2	45*	-4
COc1ccc(S(=O)(=O)NCC2CCCO2)cc1NC(=O)c1ccccc1F (stereo not drawn)	-3	0	36*	-3	-9
Cc1cc(C)cc(NC(=S)NC2CC3CCC(C2)N3Cc2ccco2)c1 (stereo not drawn)	-9	0	46*	-15	-23
C=CCn1c(=S)[nH]c2scc(-c3ccc(C)o3)c2c1=O	-3	2	32*	11	-3
CC(C)N(Cc1ccccc1)C(=O)CN1C(=O)c2ccccc2C1=O	-1	0	-3	-8	-3
COc1cccc(-c2nn(C)c3sc(C(=O)NCc4ccco4)cc23)c1	-3	0	36*	-17	-28
C=CCN(CC=C)CCOc1ccc(C)cc1[N+](=O)[O-]	1	-1	38*	-23	-6
CC(C)(C)SCCNC(=O)CN(c1ccccc1)S(=O)(=O)c1ccc(F)cc1	-3	1	32*	-4	-1
CC(C)(C)OC(=O)N1CCC(c2c(C(=O)NCCN3CCc4ccccc4C3)cnn2-c2ccc(F)cc2)CC1	x	-1	x	-3	x
CC(C)(C)OC(=O)N1CCCC1C(=O)NC(Cc1ccccc1)C(=O)O (stereo not drawn)	-3	2	32*	8	1
CC(C)CCNC(=O)CN1C(=O)CSc2ccc(S(=O)(=O)N3CCCCC3)cc21	x	0	x	1	x
CC1=C(C#N)C(=O)NC(=O)/C1=C/c1ccc(-c2ccc(S(N)(=O)=O)cc2)o1	10	1	9	37*	29

Screens as filed in PubChem BioAssay.
